# Measured values taken from article PMC5540273 (PLoS ONE, 2017).
# Experiments:
# Details in all cases: concentration: 1 μM, replicates: in singlicate; n = 1
# [1] = system: ADCK4
# [2] = system: AKT1
# [3] = system: AKT2
# [4] = system: AKT3
# [5] = system: ALK
# [6] = system: T1, AMPK-alpha1
# T1 construct: gene PRKAA1
# [7] = system: T2, AMPK-alpha2
# T2 construct: gene PRKAA2
# [8] = system: ANKK1
# [9] = system: T3, ARK5
# T3 construct: gene NUAK1
# [10] = system: T4, ASK1
# T4 construct: gene MAP3K5
# [11] = system: T5, ASK2
# T5 construct: gene MAP3K6
# [12] = system: AURKA
# [13] = system: AURKB
# [14] = system: AURKC
# [15] = system: AXL
# [16] = system: T6, BIKE
# T6 construct: gene BMP2K
# [17] = system: BLK
# [18] = system: BMPR1A
# [19] = system: BMPR1B
# [20] = system: BMPR2
# 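Further: KINOMEscan kinase panel screen.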
Compound,%Inh [1],%Inh [2],%Inh [3],%Inh [4],%Inh [5],%Inh [6],%Inh [7],%Inh [8],%Inh [9],%Inh [10],%Inh [11],%Inh [12],%Inh [13],%Inh [14],%Inh [15],%Inh [16],%Inh [17],%Inh [18],%Inh [19],%Inh [20]
Cc1cccc(Nc2nc(NCCN)ncc2C(N)=O)c1 [GSK1292139],42%,0%,0%,0%,46%,0%,0%,94.9%,64%,0%,8%,18%,0%,25%,9%,77%,1%,0%,0%,70%
Cc1ccccc1CC(=O)N1CCc2cc(-c3cn(C)c4ncnc(N)c34)ccc21 [GSK2603346],3%,0%,4%,0%,20%,18%,23%,0%,42%,30%,6%,27%,92%,100%,98.7%,82%,49%,0%,0%,0%
COc1cc(Nc2ccnc3cc(-c4ccncc4)ccc23)cc(OC)c1OC.Cl [GW494610],14%,0%,10%,0%,29%,5%,32%,0%,12%,0%,0%,0%,82%,27%,31%,0%,94.9%,62%,99%,10%
O=C(Nc1n[nH]c2nc(-c3ccccc3)ccc12)C1CC1 [SB-708999],12%,14%,9%,0%,3%,17%,12%,63%,8%,18%,32%,22%,15%,8%,0%,40%,0%,0%,6%,10%
O=C(Nc1n[nH]c2nc(-c3ccccc3O)ccc12)C1CC1 [SB-711880],17%,0%,0%,0%,0%,90%,0%,0%,0%,0%,34%,31%,81%,6%,18%,41%,0%,0%,0%,8%
Cc1ccc(NC(=O)c2ccc(Cl)c(Cl)c2)cc1-c1ccc(C(=O)Nc2ccncc2)cc1 [GSK1398460],20%,0%,15%,0%,41%,21%,21%,18%,10%,16%,0%,7%,1%,67%,100%,40%,45%,0%,0%,0%
Cc1ccc(-c2ccc3occ(-c4ccc(S(C)=O)cc4)c3c2)nn1 (stereo not drawn),0%,2%,12%,9%,0%,0%,1%,0%,16%,0%,0%,0%,3%,0%,0%,0%,0%,15%,0%,0%
Nc1ncc(-c2ccc3nccc(-c4ccncc4)c3c2)cc1S(=O)(=O)N1CCCCC1 [GSK1693850],33%,0%,1%,0%,22%,0%,1%,35%,0%,14%,0%,59%,31%,35%,52%,14%,0%,0%,0%,0%
CN(c1ccc(F)c(NC(=O)c2cccc(OC(C)(C)C#N)c2Cl)c1)c1ccc2nc(NC(=O)C3CC3)sc2n1,0%,2%,4%,0%,46%,0%,0%,0%,0%,0%,6%,22%,4%,0%,6%,0%,96.3%,0%,0%,0%
